Common to all, as to experiment: log2 fold change, soluble protein after heating vs DMSO (PISA); higher = thermal stabilisation; K562 cells, 10 uM, 30 min; active = over 0.2 and 3.5 SD of the protein, either way, in both replicates (recomputed)
Compound in assay [1]: CN1CCN(CCOc2cc(OC3CCOCC3)c3c(Nc4c(Cl)ccc5c4OCO5)ncnc3c2)CC1 [saracatinib]
The method in brief: (§1)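 K562 cells at 2×10^6 cells/mL were treated with 10 μM compound for 30 min. Aliquots were heated for 3 min across 48°C-58°C, pooled, and extracted in PBS with 0.5% NP-40 at 4°C; soluble protein was the supernatant after 21,000xg for 90 min. Soluble protein was quantified by TMTpro 16plex LC-MS/MS with channel sums equalised, and reported as log2 fold change in thermal stability against DMSO controls, with values from duplicates.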

Compound in assay [2]: CN1CCN(c2nc(C3=C(c4c[nH]c5ccccc45)C(=O)NC3=O)c3ccccc3n2)CC1 [sotrastaurin]
The gist of the method: as §1

Compound in assay [3]: CN1CC[C@H](c2c(O)cc(O)c3c(=O)cc(-c4ccccc4Cl)oc23)[C@H](O)C1 [alvocidib]
The gist of the method:
as §1

Compound in assay [4]: CN1CCc2c(c3ccccc3n2Cc2ccc(C(=O)NO)cc2)C1 [Tubastatin A]
The method in brief: as §1

Compound in assay [5]: CNC(=O)C1=CC=CC=C1NC2=NC(=NC=C2Cl)NC3=C(C=C(C=C3)N4CCOCC4)OC
The method in brief:
as §1

Compound in assay [6]: CNC(=O)c1ccc(Nc2ncc(C(F)(F)F)c(NCc3nccnc3N(C)S(C)(=O)=O)n2)cc1 [defactinib]
The gist of the method: as §1

Compound in assay [7]: CNCc1ccc(-c2[nH]c3cc(F)cc4c3c2CCNC4=O)cc1 [rucaparib]
The method in brief: as §1

Compound in assay [8]: CNc1nc(-c2ccc3c(N)n[nH]c3c2)cc(N2C[C@@H](C(=O)NC3CCCCC3)CC[C@H]2C)n1
The method in brief: as §1

Compound in assay [9]: COC(=O)N[C@@H](C)CNc1nccc(-c2cn(C(C)C)nc2-c2cc(Cl)cc(NS(C)(=O)=O)c2F)n1 [encorafenib]
The method in brief:
as §1

Compound in assay [10]: COC(=O)[C@H](CCSC)NC(=O)C1=C(C=C(C=C1)NC[C@H](CS)N)C2=CC=CC=C2
The gist of the method: as §1

Compound in assay [11]: COC1=CC=C(C=C1)CN2C=CC3=C2C=C(C=C3)C(=O)NO
The method in brief:
as §1

Compound in assay [12]: CON(C)C(=O)N1N=C(c2cc(F)ccc2F)S[C@@]1(CCCN)c1ccccc1 [filanesib]
The method in brief: as §1

Compound in assay [13]: CO[C@H]1C[C@@H]2CC[C@@H](C)[C@@](O)(O2)C(=O)C(=O)N2CCCC[C@H]2C(=O)O[C@H]([C@H](C)C[C@@H]2CC[C@H](n3cnnn3)[C@H](OC)C2)CC(=O)[C@H](C)/C=C(\C)[C@@H](O)[C@@H](OC)C(=O)[C@H](C)C[C@H](C)/C=C/C=C/C=C/1C [zotarolimus]
The gist of the method:
as §1

Compound in assay [14]: COc1cc(C(=O)O)ccc1NC(=O)[C@@H]1N[C@@H](CC(C)(C)C)[C@](C#N)(c2ccc(Cl)cc2F)[C@H]1c1cccc(Cl)c1F [idasanutlin]
The gist of the method:
as §1

Compound in assay [15]: COc1cc(Nc2ncc3c(n2)-c2ccc(Cl)cc2C(c2c(F)cccc2OC)=NC3)ccc1C(=O)O [alisertib]
The method in brief:
as §1

Compound in assay [16]: COc1cc2nc(-c3cc(F)ccc3O)nc(N[C@@H]3CNC[C@H]3C(C)(C)O)c2cc1OC
The gist of the method: as §1

Compound in assay [17]: COc1cccc2cc(-c3nc([C@H]4CC[C@H](C(=O)O)CC4)n4ncnc(N)c34)[nH]c12
The method in brief:
as §1

Compound in assay [18]: CS(=O)(=O)CCNCc1ccc(-c2ccc3ncnc(Nc4ccc(OCc5cccc(F)c5)c(Cl)c4)c3c2)o1 [lapatinib]
The method in brief:
as §1

Compound in assay [19]: CS(=O)(=O)N1CCN(Cc2cc3nc(-c4cccc5[nH]ncc45)nc(N4CCOCC4)c3s2)CC1 [pictilisib]
The gist of the method: as §1

Compound in assay [20]: COc1cc2ncnc(Nc3ccc(F)c(Cl)c3)c2cc1OCCCN1CCOCC1 [gefitinib]
The method in brief:
as §1

The full data set covers some 7,900 targets. This sample favours those with a hit. About 0.6% of all pairs of compound and target were hits. Unmarked numbers belong to inactive results.

Sequence of UniProt Q6P9B9 (Q6P9B9 whole entry, looked up): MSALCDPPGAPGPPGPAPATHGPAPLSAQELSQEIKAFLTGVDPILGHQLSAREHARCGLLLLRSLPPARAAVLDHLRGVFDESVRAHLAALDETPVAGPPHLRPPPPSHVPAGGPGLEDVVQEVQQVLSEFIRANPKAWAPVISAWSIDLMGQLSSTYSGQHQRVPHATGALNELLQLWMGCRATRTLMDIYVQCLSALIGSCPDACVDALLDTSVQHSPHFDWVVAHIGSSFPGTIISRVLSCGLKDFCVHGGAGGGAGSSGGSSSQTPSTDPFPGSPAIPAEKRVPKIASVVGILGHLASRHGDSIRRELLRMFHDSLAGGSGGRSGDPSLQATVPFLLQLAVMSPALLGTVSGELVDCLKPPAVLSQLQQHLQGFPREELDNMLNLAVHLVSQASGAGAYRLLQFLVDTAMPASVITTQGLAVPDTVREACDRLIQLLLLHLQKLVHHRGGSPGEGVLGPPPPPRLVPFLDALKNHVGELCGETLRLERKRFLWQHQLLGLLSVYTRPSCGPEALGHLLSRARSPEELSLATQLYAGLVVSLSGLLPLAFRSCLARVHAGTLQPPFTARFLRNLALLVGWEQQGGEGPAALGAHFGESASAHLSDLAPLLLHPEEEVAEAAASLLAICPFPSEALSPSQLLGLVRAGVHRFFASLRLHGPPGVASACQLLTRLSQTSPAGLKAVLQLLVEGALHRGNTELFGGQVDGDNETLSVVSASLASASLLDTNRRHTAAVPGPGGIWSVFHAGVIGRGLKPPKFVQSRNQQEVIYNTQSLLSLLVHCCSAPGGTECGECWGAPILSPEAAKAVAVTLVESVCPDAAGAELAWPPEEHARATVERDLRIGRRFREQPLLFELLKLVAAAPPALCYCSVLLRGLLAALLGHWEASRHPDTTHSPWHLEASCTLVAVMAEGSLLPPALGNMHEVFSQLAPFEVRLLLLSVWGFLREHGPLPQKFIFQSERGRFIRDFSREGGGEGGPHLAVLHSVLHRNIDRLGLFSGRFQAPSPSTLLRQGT
Sequence of UniProt P13473 (P13473 whole entry, looked up): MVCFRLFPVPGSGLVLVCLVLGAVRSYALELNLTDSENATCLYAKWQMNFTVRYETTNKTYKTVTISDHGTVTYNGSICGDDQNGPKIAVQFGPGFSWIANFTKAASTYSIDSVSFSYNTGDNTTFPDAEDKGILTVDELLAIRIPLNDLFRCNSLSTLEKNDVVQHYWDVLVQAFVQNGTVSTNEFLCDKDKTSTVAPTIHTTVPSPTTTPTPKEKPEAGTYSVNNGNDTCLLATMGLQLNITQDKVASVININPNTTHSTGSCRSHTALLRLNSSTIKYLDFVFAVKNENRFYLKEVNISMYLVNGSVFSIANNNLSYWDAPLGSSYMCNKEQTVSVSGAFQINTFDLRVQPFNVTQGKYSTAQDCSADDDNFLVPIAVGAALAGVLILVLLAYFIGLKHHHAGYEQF
Sequence of UniProt P51884 (P51884 whole entry, looked up): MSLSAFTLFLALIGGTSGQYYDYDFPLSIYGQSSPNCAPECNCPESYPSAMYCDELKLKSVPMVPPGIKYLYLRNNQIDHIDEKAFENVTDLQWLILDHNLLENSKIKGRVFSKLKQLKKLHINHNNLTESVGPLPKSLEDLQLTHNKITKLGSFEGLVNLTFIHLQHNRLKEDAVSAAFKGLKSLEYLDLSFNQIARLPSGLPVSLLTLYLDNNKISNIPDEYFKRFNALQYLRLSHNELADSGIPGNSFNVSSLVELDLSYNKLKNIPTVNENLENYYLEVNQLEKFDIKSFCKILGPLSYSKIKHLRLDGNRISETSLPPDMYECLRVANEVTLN
Sequence of UniProt Q96PV6 (Q96PV6 whole entry, looked up): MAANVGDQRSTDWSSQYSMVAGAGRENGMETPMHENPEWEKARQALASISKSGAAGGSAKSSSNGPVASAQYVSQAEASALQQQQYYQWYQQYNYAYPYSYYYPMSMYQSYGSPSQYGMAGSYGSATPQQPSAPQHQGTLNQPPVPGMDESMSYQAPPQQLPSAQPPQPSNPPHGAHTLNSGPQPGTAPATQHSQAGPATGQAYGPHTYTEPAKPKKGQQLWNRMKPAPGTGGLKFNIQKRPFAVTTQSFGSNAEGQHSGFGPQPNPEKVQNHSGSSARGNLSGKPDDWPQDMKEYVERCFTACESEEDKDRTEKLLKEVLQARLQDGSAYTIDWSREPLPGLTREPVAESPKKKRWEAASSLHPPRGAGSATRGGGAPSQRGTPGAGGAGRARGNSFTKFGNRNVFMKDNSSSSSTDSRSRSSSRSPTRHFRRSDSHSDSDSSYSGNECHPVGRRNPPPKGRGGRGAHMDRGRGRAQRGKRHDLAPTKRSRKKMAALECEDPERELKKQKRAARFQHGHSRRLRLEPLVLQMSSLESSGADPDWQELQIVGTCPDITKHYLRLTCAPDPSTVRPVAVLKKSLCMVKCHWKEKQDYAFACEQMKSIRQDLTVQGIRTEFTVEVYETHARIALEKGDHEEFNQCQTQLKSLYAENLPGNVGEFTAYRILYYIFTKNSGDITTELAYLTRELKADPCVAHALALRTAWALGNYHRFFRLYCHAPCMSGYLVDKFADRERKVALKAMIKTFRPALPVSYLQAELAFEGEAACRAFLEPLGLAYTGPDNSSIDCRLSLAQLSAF
Sequence of UniProt Q86X29 (Q86X29 whole entry, looked up): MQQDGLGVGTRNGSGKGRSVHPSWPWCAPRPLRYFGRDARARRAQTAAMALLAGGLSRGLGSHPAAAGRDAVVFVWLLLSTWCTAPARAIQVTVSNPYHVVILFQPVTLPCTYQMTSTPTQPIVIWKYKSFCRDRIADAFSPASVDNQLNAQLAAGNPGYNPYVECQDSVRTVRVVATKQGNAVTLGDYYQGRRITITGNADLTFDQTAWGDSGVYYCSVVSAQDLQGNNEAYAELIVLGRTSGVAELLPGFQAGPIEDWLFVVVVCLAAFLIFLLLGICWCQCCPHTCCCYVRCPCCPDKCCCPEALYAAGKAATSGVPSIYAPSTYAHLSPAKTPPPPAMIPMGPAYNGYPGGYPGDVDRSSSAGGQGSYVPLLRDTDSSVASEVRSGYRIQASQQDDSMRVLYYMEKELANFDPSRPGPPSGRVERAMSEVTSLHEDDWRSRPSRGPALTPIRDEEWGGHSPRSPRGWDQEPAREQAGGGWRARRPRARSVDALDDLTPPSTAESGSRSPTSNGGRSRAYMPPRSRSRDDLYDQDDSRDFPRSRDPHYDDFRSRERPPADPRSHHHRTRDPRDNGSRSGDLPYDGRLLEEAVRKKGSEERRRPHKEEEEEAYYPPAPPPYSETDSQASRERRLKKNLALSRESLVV
Sequence of UniProt Q08334 (Q08334 whole entry, looked up): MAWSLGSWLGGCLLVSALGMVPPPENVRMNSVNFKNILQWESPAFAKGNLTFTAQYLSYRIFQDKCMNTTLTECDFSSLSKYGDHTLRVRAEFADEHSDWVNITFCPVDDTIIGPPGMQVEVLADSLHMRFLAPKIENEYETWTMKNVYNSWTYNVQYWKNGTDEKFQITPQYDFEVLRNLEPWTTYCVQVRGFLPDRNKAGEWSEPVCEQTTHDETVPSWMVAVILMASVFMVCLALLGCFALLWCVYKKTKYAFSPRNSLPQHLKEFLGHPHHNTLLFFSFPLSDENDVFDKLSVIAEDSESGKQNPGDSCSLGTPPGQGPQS
Sequence of UniProt Q9P244 (Q9P244 whole entry, looked up): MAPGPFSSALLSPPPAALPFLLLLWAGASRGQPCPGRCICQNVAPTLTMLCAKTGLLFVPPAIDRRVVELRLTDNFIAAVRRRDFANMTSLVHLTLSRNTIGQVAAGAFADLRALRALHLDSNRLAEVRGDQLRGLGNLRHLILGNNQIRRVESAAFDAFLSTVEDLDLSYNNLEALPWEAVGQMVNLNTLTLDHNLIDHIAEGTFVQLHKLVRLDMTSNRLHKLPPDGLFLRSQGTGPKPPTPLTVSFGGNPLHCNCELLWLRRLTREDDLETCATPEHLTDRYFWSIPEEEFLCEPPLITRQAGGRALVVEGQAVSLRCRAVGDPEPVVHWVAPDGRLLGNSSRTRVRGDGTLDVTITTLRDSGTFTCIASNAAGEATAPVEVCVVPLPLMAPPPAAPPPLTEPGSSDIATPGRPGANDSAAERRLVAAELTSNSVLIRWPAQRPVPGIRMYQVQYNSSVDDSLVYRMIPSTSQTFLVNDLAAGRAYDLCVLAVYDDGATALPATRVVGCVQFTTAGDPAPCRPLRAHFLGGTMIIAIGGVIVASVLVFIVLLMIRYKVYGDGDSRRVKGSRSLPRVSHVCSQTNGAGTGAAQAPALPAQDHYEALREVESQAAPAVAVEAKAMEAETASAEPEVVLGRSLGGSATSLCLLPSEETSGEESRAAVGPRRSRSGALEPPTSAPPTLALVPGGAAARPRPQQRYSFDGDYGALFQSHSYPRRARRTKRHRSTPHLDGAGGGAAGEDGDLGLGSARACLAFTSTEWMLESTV

Consider KIF3B (UniProt O15066), for which the log2 fold change is -0.068 in assay [1]; 0.005 in [2]; -0.011 in assay [3]; 0.002 in assay [4]; 0.069 in assay [5]; 0.028 in [6]. For the same target, the log2 fold change is -0.189 in [7]; -0.063 in assay [8]; 0.034 in assay [9]; -0.043 in assay [10]; -0.071 in assay [11]; 0.04 in assay [12]. Also, the log2 fold change in assay [13] was 0.027; in [14], -0.252; in [15], -0.071; in [16], 0.164; in assay [17] it was 0.04; in assay [18] it was 0.035. Besides, the log2 fold change in [19] is -0.161.

As for LSR isoform 3 (UniProt Q86X29), the log2 fold change is -0.207 in assay [1]; 0.176 in assay [2]; 0.088 in assay [3]; 0.084 in [4]; 0.114 in assay [8]; 0.188 in [12]. Besides, the log2 fold change was 0.115 in [13]; -0.011 in assay [15]; 0.041 in [16]; 0.033 in assay [17]; 0.073 in assay [18].

Regarding LENG8 (UniProt Q96PV6), the log2 fold change is -0.112 in assay [1]; -0.043 in [2]; -0.074 in assay [3]; -0.021 in assay [4]; -0.125 in [5]; -0.316 in assay [6]. Moreover, the log2 fold change in assay [7] was 0.044; in [8], 0.133; in assay [9] it was 0.129; in assay [10], -0.133; in assay [11] it was 0.205; in assay [12] it was 0. The log2 fold change in [13] is -0.061; in assay [14], -0.151; in assay [15], -0.149; in [20] it was -0.056; in assay [17], -0.016; in assay [19], -0.002.

Turning to INTS5 (UniProt Q6P9B9), the log2 fold change is -0.051 in assay [1]; -0.06 in assay [2]; -0.133 in assay [4]; -0.086 in assay [5]; -0.058 in [6]; 0.044 in assay [8]. In addition, the log2 fold change in [10] was 0; in [11], -0.02; in [12], -0.055; in assay [14] it was 0.045; in assay [15], -0.019; in assay [16], -0.111. Moreover, the log2 fold change in [20] was -0.017; in [17], -0.004; in assay [18], 0.13.

MARK2 (UniProt E9PC69): the log2 fold change in [1] is -0.103; in [2], -0.555; in assay [3], -0.007; in assay [4] it was 0.278; in assay [5], -1.12 (active); in [6], -0.07. Besides, the log2 fold change in [7] was 0.187; in assay [8], 0.037; in [9], 0.144; in assay [10] it was -0.028; in [11] it was -0.028; in assay [12], 0.128. The log2 fold change in assay [13] is 0.122; in assay [14] it was 0.106; in [16], -0.765 (active); in assay [20] it was -0.025; in assay [18], 0.085.

LAMP2 isoform 2 (UniProt P13473): the log2 fold change was 0.24 in assay [1]; -0.026 in [3]; 0.021 in [4]; 0.027 in assay [5]; 0.078 in assay [6]; 0.024 in [7]. Further, the log2 fold change in [8] is -0.192; in assay [9], 0.043; in [10] it was -0.017; in [11], -0.049; in [13], 0.022; in [14] it was 0.017. Besides, the log2 fold change in assay [15] is -0.105; in assay [16] it was -0.027; in assay [20], -0.039; in [17], 0.09; in assay [18], -0.104; in assay [19], 0.075.

Regarding LRFN1 (UniProt Q9P244), the log2 fold change in assay [1] was 0.053; in [2], -0.08; in assay [3], -0.44 (active); in [4], -0.006; in assay [5], -0.24; in [6], -0.048. Moreover, the log2 fold change in assay [7] is 0.062; in [8], -0.028; in [9], -0.227; in assay [10] it was -0.069; in assay [11], -0.054; in assay [12], 0.151. Further, the log2 fold change in assay [13] was 0.031; in assay [16], 0.025; in [18], -0.048.

Take IL10RB (UniProt Q08334): the log2 fold change is 0.107 in assay [1]; -0.021 in assay [2]; 0.022 in [4]; -0.121 in [5]; -0.042 in assay [6]; 0.015 in assay [7]. Moreover, the log2 fold change in assay [8] was -0.005; in assay [9], -0.093; in assay [10], 0.026; in [11], -0.161; in [12], 0.299; in [14], -0.008. The log2 fold change in [16] is 0.048; in [20], 0.088; in assay [18], 0.011; in [19], 0.025.

Take LUM (UniProt P51884): the log2 fold change was 0.081 in [1]; 0.29 in [2]; 0.047 in assay [3]; -0.145 in assay [4]; 0.085 in assay [5]; -0.071 in assay [6]. Moreover, the log2 fold change in [7] is -0.167; in assay [8], 0.014; in [9] it was -0.011; in assay [10], 0.283; in [11] it was -0.151; in assay [12] it was 0.169. In addition, the log2 fold change in [13] was 0; in assay [14], -0.023; in assay [16], -0.216; in [20] it was 0.087; in [18] it was 0.067.
